# MbtI inh: MbtI salicylate synthase inhibitors, primary screen, biochemical, fluorescence intensity; P9WFX0; purified MbtI enzyme, fluorescence intensity read-out; inhibition, % (test concentration not listed); actives 0.89% (n = 100,000); in the data active means inhibition mostly above about 56%, no sharp cut-off; inactive means mostly below about 77%
# Target sequence (P9WFX0 whole entry, looked up): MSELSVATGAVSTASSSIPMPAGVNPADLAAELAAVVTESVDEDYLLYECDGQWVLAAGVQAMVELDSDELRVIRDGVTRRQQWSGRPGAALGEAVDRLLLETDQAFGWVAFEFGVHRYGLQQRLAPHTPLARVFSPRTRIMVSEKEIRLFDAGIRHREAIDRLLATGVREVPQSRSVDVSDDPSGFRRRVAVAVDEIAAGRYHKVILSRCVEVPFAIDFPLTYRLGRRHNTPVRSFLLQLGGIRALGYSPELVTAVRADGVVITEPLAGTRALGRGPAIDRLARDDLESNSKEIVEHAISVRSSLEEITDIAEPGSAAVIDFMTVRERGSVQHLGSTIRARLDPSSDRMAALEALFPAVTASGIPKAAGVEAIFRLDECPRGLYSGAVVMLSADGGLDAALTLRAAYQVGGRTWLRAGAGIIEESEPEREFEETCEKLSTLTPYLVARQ
# Polio RdRp inh: poliovirus RdRp elongation inhibitors, primary screen, biochemical, fluorescence polarization, total intensity. poliovirus polymerase elongation; active compounds read low. % elongation, % (compound at 16.7 µg/mL). actives 0.66% (n = 150,000); in the data active means % elongation below about 90%
# Mtb MenB inh: M. tuberculosis MenB inhibitors, primary screen, biochemical, absorbance | MenB enzyme assay, absorbance read-out | actives 0.43% (n = 100,000) | inhibition, % (concentration not given with the values) | 1,4-dihydroxy-2-naphthoyl-CoA synthase (Mycobacterium tuberculosis (strain ATCC 25618 / …; in the data active means inhibition above about 21%, passing the limit was not always enough
# Starred values were filed as active, the others as inactive; · = no result shown. Shown are actives, neighbours in structure and some others; about 1.4% of the full set was active somewhere.
SMILES,MbtI inh,Polio RdRp inh,Mtb MenB inh
Cc1ccc(C2=CC(=O)C=CC2=O)cc1,92.3,104.0,15.5
C/C(=N\NC(=O)CSc1nnc(SCc2ccccc2)s1)c1ccco1,-4.7,104.0,-24.5
Nc1ccc(-c2cc3ccccc3o2)cc1,·,103.0,-28.8
O=C(c1ccc(CS(=O)c2ccccc2Cl)o1)N1CCc2ccccc21 (configuration not stated),-7.0,98.0,-0.9
O=C1c2ccccc2C(=O)N1c1ccccc1,0.7,101.0,-34.0
O=C(CNC(=O)c1ccccc1Cl)Nc1ccc(S(=O)(=O)N2CCOCC2)cc1,-9.1,102.0,-5.5
CCOC(=O)/C(C#N)=C1\C(=O)Nc2ccccc21,27.4,101.0,18.2
CC(C)Oc1ccc(CNC(=O)c2cnc3sc(N4CCCC4)nn3c2=O)cc1,·,15.0*,·
CC(C)CS(=O)(=O)c1oc(-c2ccc(F)cc2)nc1S(=O)(=O)c1ccccc1,·,108.0,·
S=C1NC2=C(CCCC2)C2(CCCCC2)N1,-16.7,101.0,0.2
CC(C)NC(=O)CC1OC(=O)c2ccccc21 (configuration not stated),-14.6,·,·
CCN1CCN(C(c2cccnc2)c2ccc3cccnc3c2O)CC1 (configuration not stated),88.6*,87.0*,-44.8
O=C(c1cnc(N2CCOCC2)c2ccccc12)N1CCN(c2ccccc2)CC1,·,108.0,·
Cc1sc2nc(CCl)[nH]c(=O)c2c1C,0.0,98.0,·
CCc1ccc(C(=O)c2cn(CC(=O)NCCc3ccccc3)c3nc(C)ccc3c2=O)cc1,·,105.0,·
O=S(=O)(c1ccccc1)n1ccc(-c2ccc(C#Cc3ccccc3)cc2)n1,-12.2,106.0,-6.4
CCOC(=O)c1[nH]c(CSc2cccc[n+]2[O-])c(C(=O)OCC)c1C,36.5,66.0*,-30.0
O=S1(=O)CCC(NC(=S)S)C1 (configuration not stated),95.6*,101.0,·
COc1cccc(-c2nnc(SCC(=O)NC3CCCCC3)o2)c1,·,88.0*,·
CC(C)n1c(=S)[nH]c2scc(-c3cccs3)c2c1=O,12.9,105.0,-54.3
O=C(COc1ccccc1)c1ccc(O)c(O)c1O,93.8*,101.0,-21.1
CN(C)Cc1nc2ccccc2c(=O)n1CC#N,4.9,113.0,9.0
O=c1[nH][nH]c(=S)n1Cc1ccccc1,35.1,103.0,-9.9
CCC(C)n1c(=O)[nH][nH]c1=S (configuration not stated),51.3*,103.0,-7.5
COC(=O)N/N=C(\C)c1ccc(C)c(C)c1,0.1,103.0,-4.8
SMILES,MbtI inh,Polio RdRp inh,Mtb MenB inh
COC(=O)c1c(-c2cccs2)csc1NC(=O)COc1ccc(C)cc1,·,96.0,·
Nn1cnn2c(SCc3cccc(C(F)(F)F)c3)nnc12,·,99.0,-14.4
CCC1(C)CC(C(CCN)c2ccc(C)cc2)CCO1 (configuration not stated),·,109.0,-1.1
O=C(O)C(Cc1c[nH]c2ccccc12)N1C(=O)CCC1=O (configuration not stated),4.2,102.0,-14.1
O=C(Nc1ccccc1C(=O)NCc1ccco1)c1ccc(Cl)cc1,-12.7,102.0,-26.6
O=C1CSCC(=O)N1c1ccc(Cl)cc1,4.0,93.0,11.4
CCN(CC)C(=O)c1cc(-c2ccccc2)on1,7.2,102.0,33.8*
NC(=O)CSc1nc2cc(S(=O)(=O)N3CCOCC3)ccc2o1,87.4,76.0*,-13.7
Cc1cc2nnc(SCc3ccc(Cl)cc3)n2c2ccccc12,-69.0,103.0,-12.9
Cn1c(N)c(C(=S)NC(=O)C2CC2)c(=O)n(C)c1=O,48.1,101.0,-13.9
O=C(Nc1ccc2nc(C3CC3)n(Cc3ccccc3)c(=O)c2c1)C1CC1,9.8,101.0,32.5*
O=C1C(c2cc(Cl)cc(Cl)c2)=C(O)c2ccccc21,88.7*,98.0,-32.0
COC(=O)c1ccc(/C=C/C(=O)OCC#N)cc1,0.6,88.0*,3.2
COCCn1c(N)c(C(=O)C(C)(C)C)sc1=S,1.7,101.0,-24.1
CCn1cnc2sc3c(c2c1=O)CCCC3,0.6,99.0,6.1
COC(=O)c1c(NC(=O)CCCOc2ccc(C)cc2)sc2c1C(C(=O)OC)CC2 (configuration not stated),·,71.0*,·
N#CC1=C2SCN(C3CCCCC3)CN2C(=O)CC1c1c(F)cccc1Cl (configuration not stated),·,69.0*,·
C=CCn1c(C)csc1=Nc1ccc(C(=O)OCC)cc1,-3.2,103.0,-12.5
Cc1ccc(C(=O)N2CCc3ccccc3C2)cc1,·,103.0,3.6
CC1(C)CC(NCCCN2CCCCC2)=CC(=[N+]2CCCCC2)C1,15.2,101.0,·
COc1ccc(CCC(=O)CCc2ccc(OC)cc2)cc1,-2.2,102.0,0.4
Cc1cccc(N=C2CNC(=O)NC2=O)c1,8.9,102.0,7.8
O=C(Nc1ccc(Cl)c(Cl)c1)NC1CCCCC1,·,107.0,-12.9
O=C1CC(NC(=O)c2ccc(Cl)cc2)C(=O)N1 (configuration not stated),78.8*,102.0,·
Fc1ccc(-c2nnc(Cl)c3ccccc23)cc1F,0.6,100.0,·
SMILES,MbtI inh,Polio RdRp inh,Mtb MenB inh
Fc1ccc(C2=NNC3=NCCN3C2)cc1F,0.6,104.0,-10.3
O=C(CSc1ncc(C(F)(F)F)cc1Cl)N1CCNC1=O,57.7*,104.0,3.0
Cc1c(-c2ccnn2C(=O)c2ccc(C(F)(F)F)cc2)sc2ccccc12,23.0,101.0,-15.1
O=C(OCN1C(=O)c2ccccc2C1=O)c1ccc(-n2cnnn2)cc1,-8.6,98.0,-23.2
CC(Oc1ccc(Oc2ccccc2)cc1)C(=O)NC1CC1 (configuration not stated),-6.0,104.0,6.8
Cc1ccc(S(=O)(=O)c2[nH]c(=S)sc2N2CCOCC2)cc1,93.0*,·,-37.3
Oc1ccccc1C1OCC(C2CC=CCC2)CO1 (configuration not stated),-8.2,104.0,36.4*
O=C(CSc1ccccn1)c1ccc(F)cc1,86.0*,99.0,-10.3
Cc1ccc2nc(SCC(N)=O)oc2c1,3.2,101.0,32.7*
CCOC(=O)NC(=S)c1ccc(OC)cc1,78.5*,82.0*,-7.2
CC(C)Sc1n[nH]c(=S)n1C,42.0,109.0,-18.7
CC(=O)N1c2ccc(S(=O)(=O)NCC3CCC(C(=O)NC(C)(C)C)CC3)cc2CC1C (configuration not stated),·,114.0,·
CC(C)CN(CC(C)C)c1nnc(N)s1,-12.3,·,·
CC(C)(C)NC(=O)c1ccc2snnc2c1,·,106.0,1.0
CCC1CN=C(Nc2cccc(C)c2)S1 (configuration not stated),-6.6,100.0,·
O=C(NCCc1ccccc1)C1CCN(C(=O)c2ccco2)CC1,-25.0,102.0,4.6

# Source: PubChem BioAssay
